Test results reported in PubChem BioAssay AID1159580 (chemical genetic matrix, 2015).
In all, about 5,500 compounds went through this assay and about 2,000 (36%) were called active. Not shown: some 18% with an inconclusive outcome. No stated cut-off is given here; in the data, active means normalized growth mostly below about 0.91 (no sharp cut-off); inconclusive means no clear call, values can overlap the other calls; inactive means mostly above about 0.92. The list shows a part of the results.

Assay: chemical genetic growth profiling, strain panel (AID 1159580);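 further: tested at 20 µM; growth read once vehicle control cultures reached saturation at 30 °C; 1 = growth at the plate median or of vehicle wells; lower values mean less growth of the strain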
Details: growth OD

Measured: normalized growth

CC(=O)O[C@H]1CC[C@]2(C)C3CC[C@@]4(C)C(CC5O[C@@]6(CCC(C)CO6)[C@@H](C)C54)C3CC[C@@H]2C1 (stereo partly specified)
inactive: S. cerevisiae deletion strains, locus YJR066W, strain TOR1, hits give low values 0.946 | S. cerevisiae deletion strains, locus YJR075W, strain HOC1, hits give low values 0.982 | S. cerevisiae deletion strains, locus YKL009W, strain mrt4, hits give low values 1.04 | S. cerevisiae deletion strains, locus YKL068W, hits give low values 1 | S. cerevisiae deletion strains, locus YKL160W, strain elf1, hits give low values 1.01 | S. cerevisiae deletion strains, locus YKL190W, strain CNB1, hits give low values 1 | S. cerevisiae deletion strains, locus YKR001C, strain vps1, hits give low values 0.998 | S. cerevisiae deletion strains, locus YKR026C, strain gcn3, hits give low values 1.02 | S. cerevisiae deletion strains, locus YKR091W, strain srl3, hits give low values 1.02 | S. cerevisiae deletion strains, locus YLL001W, strain dnm1, hits give low values 1.01 | S. cerevisiae deletion strains, locus YLL026W, hits give low values 1.02 | S. cerevisiae deletion strains, locus YLL041C, strain sdh2, hits give low values 1.02 | S. cerevisiae deletion strains, locus YLR027C, strain aat2, hits give low values 1 | S. cerevisiae deletion strains, locus YLR039C, strain RIC1, hits give low values 0.992 | S. cerevisiae deletion strains, locus YLR058C, strain SHM2, hits give low values 0.993 | S. cerevisiae deletion strains, locus YLR102C, strain apc9, hits give low values 0.991 | S. cerevisiae deletion strains, locus YLR113W, strain HOG1, hits give low values 0.963 | S. cerevisiae deletion strains, locus YLR221C, strain rsa3, hits give low values 1.03 | S. cerevisiae deletion strains, locus YLR258W, strain gsy2, hits give low values 1.01 | S. cerevisiae deletion strains, locus YLR262C, strain YPT6 (second series), hits give low values 1.01 | S. cerevisiae deletion strains, locus YLR268W, strain sec22, hits give low values 0.998 | S. cerevisiae deletion strains, locus YLR320W, strain mms22, hits give low values 1.03 | S. cerevisiae deletion strains, locus YLR330W, strain CHS5, hits give low values 0.984 | S. cerevisiae deletion strains, locus YLR342W, strain FKS1 (second series), hits give low values 1.01 | S. cerevisiae deletion strains, locus YLR342W, strain FKS1, hits give low values 1.03 | S. cerevisiae deletion strains, locus YLR357W, strain rsc2, hits give low values 1.01 | S. cerevisiae deletion strains, locus YLR370C, strain arc18, hits give low values 1.02 | S. cerevisiae deletion strains, locus YLR371W, strain rom2, hits give low values 0.99 | S. cerevisiae deletion strains, locus YLR384C, strain iki3, hits give low values 0.99 | S. cerevisiae deletion strains, locus YLR418C, strain cdc73, hits give low values 0.947 | S. cerevisiae deletion strains, locus YML016C, strain PPZ1, hits give low values 0.992 | S. cerevisiae deletion strains, locus YML032C, strain rad52, hits give low values 0.977 | S. cerevisiae deletion strains, locus YML120C, strain ndi1, hits give low values 1.03 | S. cerevisiae deletion strains, locus YML124C, strain tub3, hits give low values 0.979 | S. cerevisiae deletion strains, locus YMR058W, strain fet3, hits give low values 1.01 | S. cerevisiae deletion strains, locus YMR078C, strain ctf18, hits give low values 1 | S. cerevisiae deletion strains, locus YMR125W, strain sto1, hits give low values 1.03 | S. cerevisiae deletion strains, locus YMR129W, hits give low values 1 | S. cerevisiae deletion strains, locus YMR205C, strain PFK2, hits give low values 0.999 | S. cerevisiae deletion strains, locus YMR223W, strain ubp8, hits give low values 0.984 | S. cerevisiae deletion strains, locus YMR231W, strain pep5, hits give low values 1.01 | S. cerevisiae deletion strains, locus YMR263W, strain SAP30, hits give low values 0.996 | S. cerevisiae deletion strains, locus YMR307W, strain GAS1, hits give low values 1.12 | S. cerevisiae deletion strains, locus YNL067W, strain RPL9B, hits give low values 0.98 | S. cerevisiae deletion strains, locus YNL071W, strain lat1, hits give low values 1 | S. cerevisiae deletion strains, locus YNL128W, strain TEP1, hits give low values 0.998 | S. cerevisiae deletion strains, locus YNL153C, strain GIM3, hits give low values 0.984 | S. cerevisiae deletion strains, locus YNL183C, strain NPR1, hits give low values 0.964 | S. cerevisiae deletion strains, locus YNL209W, strain ssb2, hits give low values 1 | S. cerevisiae deletion strains, locus YNL233W, strain BNI4, hits give low values 1.02 | S. cerevisiae deletion strains, locus YNL248C, strain rpa49, hits give low values 1.02 | S. cerevisiae deletion strains, locus YNL250W, strain rad50, hits give low values 0.975 | S. cerevisiae deletion strains, locus YNL271C, strain bni1, hits give low values 0.989 | S. cerevisiae deletion strains, locus YNL298W, strain CLA4, hits give low values 1 | S. cerevisiae deletion strains, locus YNL307C, strain MCK1, hits give low values 0.996 | S. cerevisiae deletion strains, locus YNL322C, strain KRE1 (second series), hits give low values 1.03 | S. cerevisiae deletion strains, locus YNR049C, strain mso1, hits give low values 0.995 | S. cerevisiae deletion strains, locus YNR052C, strain pop2, hits give low values 0.983 | S. cerevisiae deletion strains, locus YOL012C, strain htz1 0.761 | S. cerevisiae deletion strains, locus YOL147C, strain pex11, hits give low values 0.986 | S. cerevisiae deletion strains, locus YOR001W, strain rrp6, hits give low values 1.01 | S. cerevisiae deletion strains, locus YOR061W, strain CKA2, hits give low values 0.999 | S. cerevisiae deletion strains, locus YOR069W, strain VPS5, hits give low values 0.983 | S. cerevisiae deletion strains, locus YOR070C, strain gyp1, hits give low values 1.02 | S. cerevisiae deletion strains, locus YOR080W, strain dia2, hits give low values 1.01 | S. cerevisiae deletion strains, locus YOR083W, strain WHI5, hits give low values 1.04 | S. cerevisiae deletion strains, locus YOR106W, strain vam3, hits give low values 1.02 | S. cerevisiae deletion strains, locus YOR136W, strain idh2, hits give low values 0.993 | S. cerevisiae deletion strains, locus YOR144C, strain elg1, hits give low values 0.994 | S. cerevisiae deletion strains, locus YOR184W, strain ser1, hits give low values 1.03 | S. cerevisiae deletion strains, locus YOR231W, strain MKK1, hits give low values 0.988 | S. cerevisiae deletion strains, locus YOR265W, strain rbl2, hits give low values 1.02 | S. cerevisiae deletion strains, locus YOR270C, strain vph1, hits give low values 1 | S. cerevisiae deletion strains, locus YOR290C, strain snf2, hits give low values 1.03 | S. cerevisiae deletion strains, locus YOR316C, strain cot1, hits give low values 0.989 | S. cerevisiae deletion strains, locus YPL051W, strain arl3, hits give low values 1.02 | S. cerevisiae deletion strains, locus YPL078C, strain atp4, hits give low values 1.04 | S. cerevisiae deletion strains, locus YPL106C, strain sse1, hits give low values 0.978 | S. cerevisiae deletion strains, locus YPL240C, strain hsp82, hits give low values 1 | S. cerevisiae deletion strains, locus YPL256C, strain CLN2, hits give low values 0.957 | S. cerevisiae deletion strains, locus YPR119W, strain clb2, hits give low values 0.984 | S. cerevisiae deletion strains, locus YPR141C, strain kar3, hits give low values 0.98 | S. cerevisiae deletion strains, locus YPR163C, strain tif3, hits give low values 0.986 | S. cerevisiae deletion strains, locus YPR167C, strain met16, hits give low values 1 | S. cerevisiae deletion strains, strain wtn01, hits give low values 1.01 | S. cerevisiae strains, strain wild type, hits give low values 1.01
